According to ChEMBL document CHEMBL1157539, “Thousands of chemical starting points for antimalarial lead identification” (Nature, 2010):

Each compound was assayed on Plasmodium falciparum (assay: GSK_TCMDC: Inhibition of Plasmodium falciparum Dd2 in whole red blood cells, using parasite LDH activity as an index of growth. Test compounds present at 2uM).
Format: functional

In order of falling Inhibition:
1. O=C(NC(=O)c1ccccc1)NC1CCN(c2ccnc3cc(Cl)ccc23)C1.O=C(O)C(F)(F)F (stereo not drawn)  99%
2. COc1cccc(CC(=O)N2CCC(n3c(C)nc4ccc(C)cc43)CC2)c1  99%
3. CC(C)C[C@@H](C(=O)N[C@@H](CCCCNC(=O)OCc1ccccc1)C(=O)Nc1nccs1)[C@H](C)N(O)C=O  98%
4. CS(=O)(=O)c1ccc(CNCc2cccc(-c3cccc(-c4nc5cc(C(F)(F)F)ccc5[nH]4)c3)c2)cc1.O=C(O)C(F)(F)F  96%
5. O=C(NC1CCN(Cc2ccccc2)CC1)c1ccc(-c2nc3cc(Cl)c(Cl)cc3[nH]2)c(F)c1  83%
6. COc1ccc(Nc2ncc3c(-c4cccc(NC(=O)Cc5cccc(F)c5)c4)c[nH]c3n2)cc1OC  68%
7. CC(NCCC1CCC(NC(=O)N[C@H](C)C(O)(c2ccccc2)c2ccccc2)CC1)c1cccc2ccccc12 (stereo partly drawn)  58%
8. O=C(Nc1ccc(Cl)cc1C(=O)Nc1cccc(F)c1)c1ccc([N+](=O)[O-])cc1  54%
9. Cc1cccc2nc(-c3ccc(-c4cccc(NC(=O)CN5CCN(C)CC5)c4)s3)[nH]c12  51%
10. CN(Cc1ccc(-c2ccc(C(F)(F)F)cc2)cc1)C(=O)Cn1c(CCc2cccc(F)c2F)cc(=O)c2ccc(OCC3CCCN3C)cc21.O=C(O)C(O)C(O)C(=O)O (stereo not drawn)  37%
11. Cc1ccc2[nH]c(C)cc(=NN=Cc3ccc(Cl)cc3)c2c1  35%
12. Cn1cncc1C(=O)Nc1ccc(-c2cccc(-c3nc4cc(C(F)(F)F)ccc4[nH]3)c2)cc1  3%
13. CCCc1cc(Cc2cnc(N)nc2N)ccc1OCCCCCC(=O)O.Cl  0%
